Screening data: PubChem, National Center for Advancing Translational Sciences (NCATS)
TbPYK inhibitor: blocks Trypanosoma brucei pyruvate kinase; Q57TT1; TbPYK enzyme, Kinase-Glo Plus ATP luminescence, 45 min; Potency, µM (top dose mostly 76.8 µM), for inactives: at the top dose activity, negative = inhibition, usual class: inhibitors; 0.12% of 410,000 active; AID 624173; further: potency means the concentration at half of the fitted maximal effect; on the % scale 0 is the no-effect control and ±100 the full control effect; nearly all actives have a fitted effect of over 50% in size
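ADP (130 uM final) triggers the TbPYK reaction after compound addition; incubation is 45 min at room temperature. Kinase-Glo Plus is then added and luminescence imaged. Normalized data are fitted to concentration-effect curves.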
Giardia FBPA inh: blocks Giardia fructose-bisphosphate aldolase activity. purified Giardia FBPA. A8B2U2. 0.71% of 290,000 active. Potency, µM (series often up to 59.6 µM), for inactives: at the top dose activity, negative = inhibition, hits mostly inhibitors; further: potency means the concentration at half of the fitted maximal effect; on the % scale 0 is the no-effect control and ±100 the full control effect; nearly all actives have a fitted effect of over 55% in size
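40 nM FBPA preincubated 10 min at RT with compound (up to 57.5 uM final), then substrate plus GAPDH/TPI/NAD/arsenate coupling and diaphorase/resazurin added. Fluorescence read after 20 min at RT, 525/598 nm.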
Shiga toxin inh: blocks Shiga toxin action in Vero cells. Vero cells, Shiga toxin protein synthesis inhibition reporter. inhibition, % at 38.7 µM. 9.2% of 290,000 active; in the data active means inhibition mostly above about 28%, no sharp cut-off; inactive means mostly below about 43%; further: 0% is about no effect
CHX counter: affects cycloheximide protein synthesis inhibition readout, counter-screen | max response, % | AID 2314 | 12% of 300,000 active | cell reporter, cycloheximide protein synthesis inhibition counterscreen; in the data active means max response mostly above about 13%, no sharp cut-off; inactive means mostly below about 14%; further: read at 38.3 µM for the half of the compounds with a filed dose; 0% is about no effect
LmPK inhibitor: inhibitors of Leishmania mexicana pyruvate kinase. AID 1721. purified LmPK, Kinase-Glo ATP luminescence, 1 h. 0.37% of 290,000 active. Potency, µM (doses to about 57.5 µM), for inactives: at the highest dose activity change, negative = inhibition, usual class: inhibitors. Q27686; further: potency means the concentration at half of the fitted maximal effect; on the % scale 0 is the no-effect control and ±100 the full control effect
Target sequence (Q27686 whole entry, looked up): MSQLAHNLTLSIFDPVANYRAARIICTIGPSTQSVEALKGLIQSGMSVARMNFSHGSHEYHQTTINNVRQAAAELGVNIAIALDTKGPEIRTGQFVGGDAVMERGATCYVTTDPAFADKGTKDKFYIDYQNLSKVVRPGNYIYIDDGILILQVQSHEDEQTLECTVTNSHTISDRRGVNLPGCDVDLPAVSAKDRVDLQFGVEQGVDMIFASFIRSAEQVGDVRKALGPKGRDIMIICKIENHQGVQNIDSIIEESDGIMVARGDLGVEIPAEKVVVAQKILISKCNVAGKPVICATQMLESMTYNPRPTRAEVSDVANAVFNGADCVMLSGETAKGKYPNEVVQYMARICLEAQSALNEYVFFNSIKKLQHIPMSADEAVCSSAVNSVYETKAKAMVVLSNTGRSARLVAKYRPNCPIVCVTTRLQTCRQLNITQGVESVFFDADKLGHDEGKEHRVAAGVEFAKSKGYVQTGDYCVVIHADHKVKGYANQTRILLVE
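qHTS format; LmPK 0.1 nM; substrates PEP 0.5 mM and ADP 0.1 mM. One-hour room-temperature incubation, then coupled luciferase luminescence; 0.5 nM enzyme wells mark activation.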
Sm TGR block: inhibitors of Schistosoma mansoni thioredoxin glutathione reductase. Q962Y6. Potency, µM (highest dose often 114 µM), without a hit: at the highest dose activity change, negative = inhibition, most hits filed as inhibitors. 3% of 360,000 active. purified TGR, DTNB reduction, TNB absorbance 405 nm; further: potency means the concentration at half of the fitted maximal effect; on the % scale 0 is the no-effect control and ±100 the full control effect; nearly all actives have a fitted effect of over 60% in size
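TGR 20 nM + NADPH 100 uM (dispensed conc.), cpd preinc 15 min RT; start with NADPH (500 uM addition) then DTNB (15 mM addition). Kinetic TNB absorbance, 405 nm filter. Four-parameter Hill fit across titration.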
Starred values were filed as active, the others as inactive; ? = inconclusive; · = no result given; [ ] = dose if it differs, or a comment. This excerpt belongs to a sample that is enriched for hits. Unless noted, the call rests on the fitted dose curve; in most records, active means well fitted curve in the direction sought with a large enough effect; inconclusive means small, poorly fitted or top-dose-only effect, or another doubt; inactive means no such curve, though single readings can be large; an effect the other way counts as inactive or inconclusive.

SMILES	TbPYK inhibitor	Giardia FBPA inh	Shiga toxin inh	CHX counter	LmPK inhibitor	Sm TGR block
O=C(COC(=O)c1ccc2ncsc2c1)NCc1ccc(Cl)cc1	0%	·	·	·	·	-7%
O=C(CSc1n[nH]c(=O)[nH]c1=O)Nc1ccc2c(c1)C(=O)c1ccccc1C2=O	-31%	-19%	68*	27*	-5%	1%
COc1ncc2nc(-c3cn(C)c4ccccc34)c(=O)n(C[C@H]3CCCO3)c2n1	·	4%	·	·	·	·
CCN(CC1CCCO1)C(=O)c1cc(COc2ccccc2SC)on1 (configuration not stated)	-4%	·	82*	55*	2%	-27%
CCOC(=O)C1=C(CS(=O)(=O)c2ccc(Br)cc2)NC(=O)NC1c1ccccc1 (configuration not stated)	-13%	·	·	·	·	7%
CC(=O)c1c(C)[nH]c(C(=O)Nc2cccc(C(F)(F)F)c2)c1C	2%	2%	73*	32*	2%	-9%
CC(C)c1ccc(-n2c(O)c(/C=N/NC(=O)c3ccccc3O)c(=O)[nH]c2=S)cc1	-21%	16%	48*	33*	-4%	-22%
Clc1ccc(CSc2ccc(-c3cccs3)nn2)cc1	2%	·	·	·	·	-5%
CCCC(=O)Nc1ccc(C(=O)NCc2ccccc2Cl)cc1	-4%	-2%	14	9	1%	3%
CC(C)C(=O)O/N=C(\N)c1ccc(Oc2ccc(Cl)cc2)c([N+](=O)[O-])c1	4%	0%	36*	23*	0%	3%
C#CCOCCOCCOCCNc1nc(N2CCN(C(=O)CCCCCCCCCCNC(=O)[C@H](CO)n3cc(CCCSC)nn3)CC2)nc(N2CCN(C(=O)CCCCCCCCCCNC(=O)[C@@H]([C@H](C)O)n3cc(C)nn3)CC2)n1	·	·	·	·	·	45µM*
Cc1ccc(NC(=O)c2noc3c2CCC3)cc1C	-16%	-6%	93*	28*	11%	-4%
O=C(NC1=NCCS1)c1cccc(OC(F)F)c1	-4%	-6%	76*	36*	-14%	-10%
COc1cccc2sc3ccc(NCc4ccc5c(c4)OCO5)cc3c(=O)c12	2%	?	25	19*	-9%	?
CC(=O)Nc1ccc(C(=O)COC(=O)CCS(=O)(=O)c2ccccc2)cc1	-4%	·	·	·	·	-16%
Cc1cccnc1NCc1ccc(O)c2ncccc12	-3%	?	-11	2	6%	0.28µM*
CC(=O)c1ccc(S(=O)(=O)NCCC(=O)NC2CCN(Cc3ccccc3)CC2)cc1	-5%	·	·	·	·	·
Cc1cc(C=C2C(=O)N(C)C(=S)N(C)C2=O)c(C)n1C1CCCC1	-22%	-12%	27	1	-4%	-22%
COc1ccccc1NC(=S)Nc1ccccc1F	-11%	7%	16	9	-5%	-8%
O=C(OCC#CCNc1nnc(-c2cccc3ccccc23)o1)c1cccs1	·	·	·	·	·	18µM*
CC#CCCCC(=O)Nc1ccccc1C(=O)O	-13%	1%	83*	28*	-2%	0%
COc1cc(/C=C2\SC(c3ccc(C)cc3)=NC2=O)cc(OC)c1OC	?	?	-4	-2	?	-36%
CC(C)[C@@H](CO)NC(=O)c1ccc2c3n(nc2c1)-c1ccccc1CO3	-24%	-2%	50*	37*	14µM*	6%
COc1ccc(NC(=O)Cn2nnc(C(=O)NCc3cccs3)c2N)cc1	0%	-13%	-4	-2	3%	0%
O=C(C1=C[C@H](c2csc3ccccc23)C[C@H](OCCCCO)O1)N1CCN(Cc2ccccc2)CC1	-3%	?	-1	-2	9%	18µM*
Cc1cccc(CS(=O)(=O)Cc2ccc(C(=O)NCc3ccccc3)o2)c1	5%	·	-3	-4	9%	45µM*
COc1cccc(CNC(=O)c2cccn2-c2nnc(N3CCCC3)s2)c1	0%[15.4 µM]	·	·	·	·	8%
CCOCc1cc(CN2CCN(c3cccc(Cl)c3)CC2)c(O)c2ncccc12	3%	·	·	·	·	-32%
COc1ccc(NC(=O)c2ccco2)cc1NC(=O)c1cc(Br)ccc1Cl	0%	·	·	·	·	10%
